According to the supplement of paper PMC10849652:
Targets with a hit are over-represented here; the source holds about 8,800 in all. About 0.5% of all pairs of compound and target were hits.

Compound: CCN(CCCOc1ccc2c(Nc3cc(CC(=O)Nc4cccc(F)c4)[nH]n3)ncnc2c1)CCOP(=O)(O)O [barasertib]
Assay: log2 fold change, soluble protein after heating vs DMSO (PISA); higher = thermal stabilisation; K562 lysate, 10 uM; active = over 0.2 and 3.5 SD of the protein, either way, in both replicates (recomputed)
Procedure, shortened: (§1)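 K562 pellets were dounce-homogenised in PBS pH 7.4 with 1 mM MgCl2, and the crude extract at 1 mg/mL protein was treated with 10 μM compound for 30 min. Aliquots were heated for 3 min across 48°C-58°C, pooled, and brought to 0.5% NP-40 at 4°C; soluble protein was the supernatant after 21,000xg for 90 min. Soluble protein was quantified by TMTpro 16plex LC-MS/MS with channel sums equalised, and reported as log2 fold change in thermal stability against DMSO controls, with values from duplicates.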

Chain of UniProt Q9UHX1 (Q9UHX1 whole entry, looked up): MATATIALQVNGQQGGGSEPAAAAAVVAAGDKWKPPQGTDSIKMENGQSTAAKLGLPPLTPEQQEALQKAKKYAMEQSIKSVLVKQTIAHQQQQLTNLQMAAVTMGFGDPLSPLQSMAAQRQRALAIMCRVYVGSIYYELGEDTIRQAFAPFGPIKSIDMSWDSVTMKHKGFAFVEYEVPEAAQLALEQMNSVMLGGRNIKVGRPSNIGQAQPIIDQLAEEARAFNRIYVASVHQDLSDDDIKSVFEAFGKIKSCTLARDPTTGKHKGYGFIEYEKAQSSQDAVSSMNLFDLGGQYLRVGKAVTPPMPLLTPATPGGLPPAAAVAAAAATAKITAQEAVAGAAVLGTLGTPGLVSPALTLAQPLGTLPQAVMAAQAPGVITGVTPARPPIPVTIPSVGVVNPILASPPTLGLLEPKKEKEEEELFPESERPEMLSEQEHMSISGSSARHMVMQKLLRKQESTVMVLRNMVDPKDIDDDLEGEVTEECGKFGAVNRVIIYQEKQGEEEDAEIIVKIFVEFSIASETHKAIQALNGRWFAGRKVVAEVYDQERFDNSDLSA
Chain of UniProt P14314 (P14314 whole entry, looked up): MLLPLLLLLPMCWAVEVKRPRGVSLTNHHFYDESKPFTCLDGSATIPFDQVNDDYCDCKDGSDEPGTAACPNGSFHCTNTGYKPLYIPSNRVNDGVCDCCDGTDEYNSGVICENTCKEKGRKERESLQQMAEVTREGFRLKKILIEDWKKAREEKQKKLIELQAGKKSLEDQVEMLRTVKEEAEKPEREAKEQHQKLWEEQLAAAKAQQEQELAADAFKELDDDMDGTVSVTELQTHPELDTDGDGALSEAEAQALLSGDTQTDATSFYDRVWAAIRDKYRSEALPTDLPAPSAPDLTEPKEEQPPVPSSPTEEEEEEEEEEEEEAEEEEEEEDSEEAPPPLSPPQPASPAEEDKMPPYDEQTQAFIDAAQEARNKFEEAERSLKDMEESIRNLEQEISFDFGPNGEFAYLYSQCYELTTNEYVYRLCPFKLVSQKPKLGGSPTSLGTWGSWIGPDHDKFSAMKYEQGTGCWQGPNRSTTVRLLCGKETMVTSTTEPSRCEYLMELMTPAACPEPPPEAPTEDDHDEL
Chain of UniProt O00459 (O00459 whole entry, looked up): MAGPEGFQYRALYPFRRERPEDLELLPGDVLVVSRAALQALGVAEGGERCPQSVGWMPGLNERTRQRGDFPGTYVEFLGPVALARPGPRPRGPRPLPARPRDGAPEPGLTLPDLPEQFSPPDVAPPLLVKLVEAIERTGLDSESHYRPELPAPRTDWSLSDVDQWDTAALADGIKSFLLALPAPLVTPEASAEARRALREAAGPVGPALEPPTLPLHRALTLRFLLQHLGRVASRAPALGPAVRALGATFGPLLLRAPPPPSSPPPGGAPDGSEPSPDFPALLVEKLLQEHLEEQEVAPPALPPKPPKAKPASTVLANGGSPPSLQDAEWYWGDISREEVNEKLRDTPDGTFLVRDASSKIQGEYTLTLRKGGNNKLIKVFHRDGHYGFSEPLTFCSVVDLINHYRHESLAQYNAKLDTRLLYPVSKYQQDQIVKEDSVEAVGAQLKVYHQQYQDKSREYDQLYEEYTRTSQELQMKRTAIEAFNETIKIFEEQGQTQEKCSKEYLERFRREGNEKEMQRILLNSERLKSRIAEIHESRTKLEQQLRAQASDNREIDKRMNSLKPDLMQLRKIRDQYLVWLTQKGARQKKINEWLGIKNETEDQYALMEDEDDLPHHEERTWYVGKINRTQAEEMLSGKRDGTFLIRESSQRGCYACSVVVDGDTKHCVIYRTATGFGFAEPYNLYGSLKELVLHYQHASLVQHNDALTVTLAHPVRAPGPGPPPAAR
Chain of UniProt P28065 (P28065 whole entry, looked up): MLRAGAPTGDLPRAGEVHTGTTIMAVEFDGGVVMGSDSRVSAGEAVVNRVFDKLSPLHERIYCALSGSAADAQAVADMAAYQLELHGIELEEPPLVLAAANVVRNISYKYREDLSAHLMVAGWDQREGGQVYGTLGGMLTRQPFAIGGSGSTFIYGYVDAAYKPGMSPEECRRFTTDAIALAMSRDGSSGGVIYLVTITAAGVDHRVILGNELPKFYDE
Chain of UniProt O00541 (O00541 whole entry, looked up): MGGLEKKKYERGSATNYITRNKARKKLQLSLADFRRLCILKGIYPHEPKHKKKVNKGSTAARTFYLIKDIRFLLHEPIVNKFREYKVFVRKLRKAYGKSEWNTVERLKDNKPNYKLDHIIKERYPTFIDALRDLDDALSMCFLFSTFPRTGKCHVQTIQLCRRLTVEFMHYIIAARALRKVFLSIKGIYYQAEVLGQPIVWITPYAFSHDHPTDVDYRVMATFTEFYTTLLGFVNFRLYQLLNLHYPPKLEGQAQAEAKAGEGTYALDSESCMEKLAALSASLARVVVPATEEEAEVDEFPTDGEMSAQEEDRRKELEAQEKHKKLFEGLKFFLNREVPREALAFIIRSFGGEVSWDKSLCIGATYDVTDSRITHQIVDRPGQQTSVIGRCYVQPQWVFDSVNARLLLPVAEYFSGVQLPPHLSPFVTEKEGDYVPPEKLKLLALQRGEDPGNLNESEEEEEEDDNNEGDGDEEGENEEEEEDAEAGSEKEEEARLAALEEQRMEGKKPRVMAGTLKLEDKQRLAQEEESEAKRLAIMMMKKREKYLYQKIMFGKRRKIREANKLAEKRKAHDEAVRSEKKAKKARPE
Chain of UniProt O43175 (O43175 whole entry, looked up): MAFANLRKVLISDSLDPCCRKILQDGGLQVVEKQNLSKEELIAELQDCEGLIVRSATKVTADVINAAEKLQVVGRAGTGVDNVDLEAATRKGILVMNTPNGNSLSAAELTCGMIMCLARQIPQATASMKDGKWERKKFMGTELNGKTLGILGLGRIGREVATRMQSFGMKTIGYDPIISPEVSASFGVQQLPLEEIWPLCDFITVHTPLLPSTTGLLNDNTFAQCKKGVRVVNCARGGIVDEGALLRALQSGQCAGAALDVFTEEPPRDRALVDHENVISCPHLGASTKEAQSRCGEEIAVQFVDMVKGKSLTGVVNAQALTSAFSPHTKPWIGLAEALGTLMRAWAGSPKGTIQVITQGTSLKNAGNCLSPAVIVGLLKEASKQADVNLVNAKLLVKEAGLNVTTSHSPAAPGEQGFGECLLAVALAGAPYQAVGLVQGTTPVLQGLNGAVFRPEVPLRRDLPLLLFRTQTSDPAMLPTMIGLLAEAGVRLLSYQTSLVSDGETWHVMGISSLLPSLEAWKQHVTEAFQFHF
Chain of UniProt O15031 (O15031 whole entry, looked up): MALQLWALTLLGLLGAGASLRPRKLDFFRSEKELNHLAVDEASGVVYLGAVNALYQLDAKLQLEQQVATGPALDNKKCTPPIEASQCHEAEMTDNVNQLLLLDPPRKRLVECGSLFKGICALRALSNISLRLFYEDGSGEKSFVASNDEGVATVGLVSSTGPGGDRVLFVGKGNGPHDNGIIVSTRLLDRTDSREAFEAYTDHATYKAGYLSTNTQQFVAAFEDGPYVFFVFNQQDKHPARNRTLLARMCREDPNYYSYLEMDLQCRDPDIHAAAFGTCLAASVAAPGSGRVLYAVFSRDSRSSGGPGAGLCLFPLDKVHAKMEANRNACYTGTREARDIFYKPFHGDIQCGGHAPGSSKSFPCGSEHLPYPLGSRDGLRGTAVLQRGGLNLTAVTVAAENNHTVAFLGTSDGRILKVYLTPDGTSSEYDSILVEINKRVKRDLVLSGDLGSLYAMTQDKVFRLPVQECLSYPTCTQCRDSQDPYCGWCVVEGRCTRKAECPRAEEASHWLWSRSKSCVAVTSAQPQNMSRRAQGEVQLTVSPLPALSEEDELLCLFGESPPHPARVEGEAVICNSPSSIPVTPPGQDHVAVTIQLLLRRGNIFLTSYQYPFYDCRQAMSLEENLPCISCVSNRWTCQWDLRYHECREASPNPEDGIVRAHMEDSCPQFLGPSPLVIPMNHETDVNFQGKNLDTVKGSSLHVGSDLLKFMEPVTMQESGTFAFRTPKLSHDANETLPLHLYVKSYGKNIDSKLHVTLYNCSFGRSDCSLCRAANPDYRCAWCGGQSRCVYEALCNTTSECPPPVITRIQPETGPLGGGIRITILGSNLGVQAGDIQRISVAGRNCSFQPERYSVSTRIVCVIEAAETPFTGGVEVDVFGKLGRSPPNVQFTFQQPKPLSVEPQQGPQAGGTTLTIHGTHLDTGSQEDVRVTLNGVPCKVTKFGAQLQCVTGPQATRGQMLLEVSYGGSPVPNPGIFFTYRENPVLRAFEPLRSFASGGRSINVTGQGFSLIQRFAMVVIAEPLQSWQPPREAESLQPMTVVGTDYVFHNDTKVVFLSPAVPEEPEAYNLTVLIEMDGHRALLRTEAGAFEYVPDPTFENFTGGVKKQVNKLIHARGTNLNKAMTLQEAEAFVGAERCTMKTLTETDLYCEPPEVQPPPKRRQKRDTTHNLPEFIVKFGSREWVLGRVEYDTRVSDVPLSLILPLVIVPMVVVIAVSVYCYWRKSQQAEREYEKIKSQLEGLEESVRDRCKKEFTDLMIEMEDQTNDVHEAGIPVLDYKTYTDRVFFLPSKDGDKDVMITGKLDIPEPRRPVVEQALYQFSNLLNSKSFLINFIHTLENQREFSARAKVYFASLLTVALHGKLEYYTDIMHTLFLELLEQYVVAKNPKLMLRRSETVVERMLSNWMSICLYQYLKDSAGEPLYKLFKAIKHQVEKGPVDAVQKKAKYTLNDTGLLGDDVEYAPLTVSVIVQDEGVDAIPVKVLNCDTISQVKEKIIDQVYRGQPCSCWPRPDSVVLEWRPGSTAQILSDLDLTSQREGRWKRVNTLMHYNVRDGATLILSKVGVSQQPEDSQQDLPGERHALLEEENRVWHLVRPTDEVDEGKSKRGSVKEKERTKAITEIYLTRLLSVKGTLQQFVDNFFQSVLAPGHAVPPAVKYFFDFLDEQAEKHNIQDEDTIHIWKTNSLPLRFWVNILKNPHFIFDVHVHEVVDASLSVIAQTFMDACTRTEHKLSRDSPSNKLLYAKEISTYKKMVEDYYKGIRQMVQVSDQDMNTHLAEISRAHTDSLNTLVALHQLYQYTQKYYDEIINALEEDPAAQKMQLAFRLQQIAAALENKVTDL

log2 fold change, inactive:
PPP2R5C isoform 5 (UniProt Q13362) -0.03
PLXNB2 (UniProt O15031) 0.008
PRKCSH isoform 2 (UniProt P14314) -0.159
PCBP2 (UniProt H3BRU6) -0.115
PRMT8 (UniProt Q9NR22) 0.007
PDF (UniProt Q9HBH1) 0.028
PIP4K2B (UniProt P78356) -0.045
PUF60 (UniProt Q9UHX1) -0.005
PI4KA (UniProt P42356) 0
PRKAR2B (UniProt P31323) 0.053
PRKAB2 (UniProt O43741) -0.081
PTPN23 (UniProt Q9H3S7) 0.003
PSMB9 (UniProt P28065) 0.158
POLR2M (UniProt P0CAP2) 0.021
POGK (UniProt Q9P215) 0.011
POLD1 (UniProt P28340) -0.011
PDCD6IP (UniProt Q8WUM4) 0.083
PRKCB isoform 2 (UniProt P05771) -0.017
POLR2F (UniProt P61218) 0.034
PGPEP1 (UniProt Q9NXJ5) -0.036
PHKG2 (UniProt P15735) 0.126
PIK3R2 (UniProt O00459) -0.002
PGGT1B (UniProt P53609) 0
PCF11 (UniProt O94913) 0.015
PIP4P2 (UniProt Q8N4L2) 0.311
PRKACB isoform 2 (UniProt P22694) 0.013
PRKCD (UniProt Q05655) 0.057
PRKAR2A (UniProt P13861) 0.055
PSTPIP2 (UniProt Q9H939) 0.01
PUS1 (UniProt Q9Y606) 0.055
PWP1 (UniProt Q13610) 0.012
PWP2 (UniProt Q15269) 0.044
PHKA1 (UniProt P46020) 0.089
PICALM (UniProt Q13492) 0.037
PES1 (UniProt O00541) -0.019
PLEKHO2 (UniProt Q8TD55) 0.161
PPOX (UniProt P50336) -0.093
PRIM2 (UniProt P49643) -0.005
PHGDH (UniProt O43175) -0.049

Compound: CC[C@@H]1C(=O)N(C)c2cnc(Nc3ccc(C(=O)NC4CCN(C)CC4)cc3OC)nc2N1C1CCCC1
Assay: as above
Procedure, shortened: as §1

log2 fold change, active:
PIP4K2B (UniProt P78356) 0.21
PSMB9 (UniProt P28065) 0.335

log2 fold change, inactive:
PPP2R5C isoform 5 (UniProt Q13362) -0.063
PLXNB2 (UniProt O15031) 0.051
PRKCSH isoform 2 (UniProt P14314) 0.03
PCBP2 (UniProt H3BRU6) 0.085
PRMT8 (UniProt Q9NR22) -0.009
PDF (UniProt Q9HBH1) -0.118
PUF60 (UniProt Q9UHX1) 0.002
PI4KA (UniProt P42356) 0.007
PRKAR2B (UniProt P31323) -0.028
PRKAB2 (UniProt O43741) 0
PTPN23 (UniProt Q9H3S7) -0.006
POLR2M (UniProt P0CAP2) -0.108
POGK (UniProt Q9P215) -0.005
POLD1 (UniProt P28340) -0.021
PDCD6IP (UniProt Q8WUM4) -0.061
PRKCB isoform 2 (UniProt P05771) -0.01
POLR2F (UniProt P61218) -0.043
PGPEP1 (UniProt Q9NXJ5) -0.091
PHKG2 (UniProt P15735) 0.074
PIK3R2 (UniProt O00459) 0.128
PGGT1B (UniProt P53609) -0.041
PCF11 (UniProt O94913) 0.02
PIP4P2 (UniProt Q8N4L2) 0.039
PRKACB isoform 2 (UniProt P22694) -0.021
PRKCD (UniProt Q05655) 0.008
PRKAR2A (UniProt P13861) 0.011
PSTPIP2 (UniProt Q9H939) -0.029
PUS1 (UniProt Q9Y606) -0.086
PWP1 (UniProt Q13610) -0.032
PWP2 (UniProt Q15269) 0.006
PHKA1 (UniProt P46020) 0.044
PICALM (UniProt Q13492) 0.04
PES1 (UniProt O00541) -0.074
PLEKHO2 (UniProt Q8TD55) 0.068
PPOX (UniProt P50336) -0.036
PRIM2 (UniProt P49643) -0.034
PHGDH (UniProt O43175) 0.02
